From PubChem
Anthrax LF prot: blocks Bacillus anthracis lethal factor protease; P15917; multiplex microsphere protease cleavage assay, LF; inhibition, % at 10 µM; 360,000 compounds, 0.12% hits; AID 588501; further: plate controls were buffer without enzyme for full effect and enzyme alone for no effect
Bead autofluor: flagged as autofluorescent in microsphere protease counterscreen. compound autofluorescence counterscreen, microsphere flow cytometry; active compounds read high. fluorescence intensity (concentration not given with the values). 360,000 compounds, 3.1% hits. AID 624483; in the data active means fluorescence intensity above about 16000; inconclusive means no clear call, values can overlap the other calls
BoNT-A LC inh2: BoNT A light chain protease inhibition | 360,000 compounds, 0.17% hits | inhibition, % at 10 µM | multiplex microsphere protease substrate cleavage, flow cytometry | AID 588499; further: plate controls were buffer without enzyme for full effect and enzyme alone for no effect
SARS 3CLpro inh: SARS-CoV 3CLpro protease inhibition; P0C6X7; recombinant SARS-CoV 3CLpro, quenched FRET peptide cleavage; inhibition, % at 6 µM; 290,000 compounds, 0.14% hits; AID 1706; in the data active means inhibition above about 12%
BoNT-F LC inh: BoNT F light chain protease inhibition; inhibition, % at 10 µM; Multiplex microsphere protease cleavage assay, flow cytometry; 360,000 compounds, 0.22% hits; in the data active means inhibition above about 35%, passing the limit was not always enough; inconclusive means no clear call, values can overlap the other calls; further: plate controls were buffer without enzyme for full effect and enzyme alone for no effect
* marks the source's active call; other numbers are inactive results. This is a sample that favours compounds with a hit; in the whole collection about 3.5% have one here. Unless noted, no stated cut-off is given here; in the data, active means inhibition above about 30%; inconclusive means no clear call, values can overlap the other calls; inactive means below that.

`C=CCOc1ccc(CNCc2cccnc2)cc1` gave Anthrax LF prot 0, Bead autofluor 3708, BoNT-A LC inh2 2, SARS 3CLpro inh 0 and BoNT-F LC inh -3.
For CC1(C)Cc2nc3sc4c(SCC(=O)NCc5ccco5)ncnc4c3cc2CO1 the results were Anthrax LF prot -1, Bead autofluor 4844, BoNT-A LC inh2 -1, SARS 3CLpro inh -4 and BoNT-F LC inh -26.
Cc1ccc(NC(=O)Cn2ccsc2=N)c([N+](=O)[O-])c1 was read as Anthrax LF prot -7, Bead autofluor 5477, BoNT-A LC inh2 0, SARS 3CLpro inh 0 and BoNT-F LC inh -8.
For Fc1ccc2c(c1)C(c1ccc(N3CCOCC3)cc1)=NNC(c1cccs1)=N2 the results were Anthrax LF prot -2, Bead autofluor 19055*, BoNT-A LC inh2 inconclusive, SARS 3CLpro inh -1 and BoNT-F LC inh 3.
CCC(C(=O)NCc1ccccn1)n1c2ccccc2c2nc(=O)cc(C)n21 (centres undefined) was read as Anthrax LF prot 1, Bead autofluor 5650, BoNT-A LC inh2 0, SARS 3CLpro inh 1 and BoNT-F LC inh -4.
For O=c1c(-c2ccccc2)c(-c2ccccc2)oc2cc(O)cc(O)c12 the results were Anthrax LF prot 20, Bead autofluor 2875, BoNT-A LC inh2 1, SARS 3CLpro inh 7 and BoNT-F LC inh 7.
`CCCN(CCC)S(=O)(=O)c1ccc(NC(=O)Cc2cccs2)cc1` gave Anthrax LF prot 0, Bead autofluor 25405*, BoNT-A LC inh2 inconclusive, SARS 3CLpro inh -2 and BoNT-F LC inh -5.
`CC(=O)N(C)c1ccc(NC(=O)c2ccccc2C(=O)O)cc1` gave Anthrax LF prot -1, Bead autofluor 21123*, BoNT-A LC inh2 inconclusive, SARS 3CLpro inh 0 and BoNT-F LC inh 3.
Screening O=C(NCCN1CCOCC1)c1cc(-c2ccc(Cl)c(Cl)c2)on1 returned Anthrax LF prot -1, Bead autofluor 5942, BoNT-A LC inh2 -1, SARS 3CLpro inh -1 and BoNT-F LC inh -9.
c1ccc(N/N=C2\CCCc3ccccc32)nc1 was read as Anthrax LF prot -2, Bead autofluor 3650, BoNT-A LC inh2 -1, SARS 3CLpro inh -1 and BoNT-F LC inh -3.
Screening CC1CCCCC1NC(=O)C1CCN(S(=O)(=O)N2CCCCCC2)CC1 (centres undefined) returned Anthrax LF prot -14, Bead autofluor 18939*, BoNT-A LC inh2 10, SARS 3CLpro inh -3 and BoNT-F LC inh 11.
For COc1ccc(CC(=O)NCc2ccccc2Cl)cc1S(=O)(=O)N1CCOCC1 the results were Anthrax LF prot 1, Bead autofluor 23297*, BoNT-A LC inh2 0, SARS 3CLpro inh 0 and BoNT-F LC inh -1.
`CC(C)CNC(=S)NNC(=O)c1ccc(OC(F)F)cc1` gave Anthrax LF prot 0, Bead autofluor 23366*, BoNT-A LC inh2 0, SARS 3CLpro inh -2 and BoNT-F LC inh 0.
COCOc1cc(O)c2c(=O)c(OCOC)c(-c3ccc(OCOC)c(OCOC)c3)oc2c1 was read as Anthrax LF prot 2, Bead autofluor 5575, BoNT-A LC inh2 0 and BoNT-F LC inh -4.
`COc1cccc(OC)c1C(=O)Nn1c(C2CCC2)nc2ccccc2c1=O` gave Anthrax LF prot -8, Bead autofluor 19169*, BoNT-A LC inh2 inconclusive, SARS 3CLpro inh 5 and BoNT-F LC inh 7.
For Cc1cc(C)n(-c2ncc3c(n2)N(CCO)CCOC3=O)n1 the results were Anthrax LF prot 4, Bead autofluor 3742, BoNT-A LC inh2 2, SARS 3CLpro inh 4 and BoNT-F LC inh 35*.
Screening Cc1nc(SCC(=O)NC(C)c2ccccc2)c2oc3ccccc3c2n1 (centres undefined) returned Anthrax LF prot -2, Bead autofluor 19999*, BoNT-A LC inh2 0, SARS 3CLpro inh -3 and BoNT-F LC inh 1.
`O=C(CSCc1ccccc1Br)N/N=C/c1ccc(OCC(=O)N2CCCCC2)cc1` gave Anthrax LF prot -1, Bead autofluor 2655, BoNT-A LC inh2 0, SARS 3CLpro inh 0 and BoNT-F LC inh 1.
`CN1CCN(S(=O)(=O)c2cccc(C(=O)Nc3nc(-c4ccccc4)cs3)c2)CC1` gave Anthrax LF prot -10, Bead autofluor 23294*, BoNT-A LC inh2 -1, SARS 3CLpro inh 5 and BoNT-F LC inh -2.
`CCOc1ccccc1N1CC(C(=O)NCCc2ccc(S(N)(=O)=O)cc2)CC1=O` (centres undefined) gave Anthrax LF prot -2, Bead autofluor 20308*, BoNT-A LC inh2 1, SARS 3CLpro inh -2 and BoNT-F LC inh -2.
Screening COc1ccc(Cn2c(CCC(=O)NCc3ccco3)nc3cccnc32)cc1 returned Anthrax LF prot -1, Bead autofluor 22452*, BoNT-A LC inh2 2, SARS 3CLpro inh -3 and BoNT-F LC inh -2.
CCCn1c(=O)c(C(=O)Nc2ccccc2C)c(O)c2ccccc21 was read as Anthrax LF prot 10, Bead autofluor 4346, BoNT-A LC inh2 -2, SARS 3CLpro inh -2 and BoNT-F LC inh inconclusive.
For COC(=O)c1ccc(COc2cc(O)c3c(c2)OC(C)(C)CC3=O)cc1 the results were Anthrax LF prot -1, Bead autofluor 2347, BoNT-A LC inh2 0, SARS 3CLpro inh -4 and BoNT-F LC inh 5.
For Nc1nnc(CC(=O)N/N=C/c2ccc(-c3ccc(F)cc3)o2)s1 the results were Anthrax LF prot inconclusive, Bead autofluor 4152, BoNT-A LC inh2 4, SARS 3CLpro inh 0 and BoNT-F LC inh 38*.
For O=C(CCC(=O)OCC(=O)c1cccc([N+](=O)[O-])c1)Nc1ccccc1Cl the results were Anthrax LF prot -2, Bead autofluor 25045*, BoNT-A LC inh2 -4, SARS 3CLpro inh -3 and BoNT-F LC inh -7.
Screening O=C1N/C(=N\N=C\c2ccc3ncccc3c2)SC1Cc1ccc(SC(F)F)cc1 (centres undefined) returned Anthrax LF prot 1, Bead autofluor 20635*, BoNT-A LC inh2 inconclusive, SARS 3CLpro inh -2 and BoNT-F LC inh 4.
`O=C(NCc1ccco1)c1noc2c1CCCCC2` gave Anthrax LF prot -8, Bead autofluor 16534*, BoNT-A LC inh2 -2, SARS 3CLpro inh -1 and BoNT-F LC inh -6.
`Cc1ccccc1NC(=O)Cn1cccc1` gave Anthrax LF prot -2, Bead autofluor 10489, BoNT-A LC inh2 0, SARS 3CLpro inh 0 and BoNT-F LC inh -1.
`c1ccc(Cn2nnc3c(N4CCc5ccccc5C4)ncnc32)cc1` gave Anthrax LF prot 1, Bead autofluor 20729*, BoNT-A LC inh2 4, SARS 3CLpro inh 2 and BoNT-F LC inh 8.
`CCN1CCN(c2nc(-c3ccccn3)nc3ccccc23)CC1` gave Anthrax LF prot -2, Bead autofluor 24768*, BoNT-A LC inh2 -6, SARS 3CLpro inh 0 and BoNT-F LC inh -12.
